The record followed here is paper PMC11006913.

Experiment in all cases: PBM; 200 nM protein, PBS
Conditions in all cases: dsDNA, one strand shown

In test [1] the target is NKX2-5 (Homo sapiens, UniProt P52952 125-210, R139K).
Test [2] has as its target T1, NKX2-4 (Homo sapiens, UniProt Q9H2Z4 175-261, T231S).
T1 sequence: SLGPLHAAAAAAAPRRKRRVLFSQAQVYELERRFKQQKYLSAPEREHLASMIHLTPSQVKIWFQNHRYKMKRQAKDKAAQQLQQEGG

The target of test [3] is T2, NKX2-6 (Homo sapiens, UniProt A6NCS4 118-204, R150C).
T2 sequence: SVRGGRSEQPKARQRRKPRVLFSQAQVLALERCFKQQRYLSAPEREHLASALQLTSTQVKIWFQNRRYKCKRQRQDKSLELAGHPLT

For test [4], the target named is T3, NKX2-6 (Homo sapiens, UniProt A6NCS4 118-204).
T3 sequence: T2 sequence with C33R

The target in test [5] is T4, NKX2-4 (Homo sapiens, UniProt Q9H2Z4 175-261, R246Q).
T4 sequence: T1 sequence with S57T, R72Q

Test [6] concerns the target T5, NKX2-6 (Homo sapiens, UniProt A6NCS4 118-204, F151L).
T5 sequence: T2 sequence with C33R, F34L

The target of test [7] is NKX3-2 (Homo sapiens, UniProt P78367 192-278, P234S).
Test [8] addresses NKX2-5 (Homo sapiens, UniProt P52952 125-210).
In test [9] the target is NKX3-2 (Homo sapiens, UniProt P78367 192-278).
Test [10] has as its target HOXC10 (Homo sapiens, UniProt Q9NYD6 254-340).
Test [11] addresses HOXC10 (Homo sapiens, UniProt Q9NYD6 254-340, K271E).
Test [12] concerns the target T6, SIX6 (Homo sapiens, UniProt O95475 114-200, L167I).
T6 sequence: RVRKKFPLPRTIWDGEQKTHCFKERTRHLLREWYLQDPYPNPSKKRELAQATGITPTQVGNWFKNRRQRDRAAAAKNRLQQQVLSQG

The target of test [13] is T7, SIX6 (Homo sapiens, UniProt O95475 114-200, L143V).
T7 sequence: T6 sequence with L30V, I54L

Test [14] has as its target T8, SIX6 (Homo sapiens, UniProt O95475 114-200, H141N).
T8 sequence: T6 sequence with H28N, I54L

The target of test [15] is T9, SIX6 (Homo sapiens, UniProt O95475 114-200, T165P).
T9 sequence: T6 sequence with T52P, I54L

Test [16] concerns the target T10, SIX6 (Homo sapiens, UniProt O95475 114-200, L167M).
T10 sequence: T6 sequence with I54M

Test [17] concerns the target T11, SIX6 (Homo sapiens, UniProt O95475 114-200, L143M).
T11 sequence: T6 sequence with L30M, I54L

Test [18] addresses T12, SIX6 (Homo sapiens, UniProt O95475 114-200, L143I).
T12 sequence: T6 sequence with L30I, I54L

The target in test [19] is T13, SIX6 (Homo sapiens, UniProt O95475 114-200, T165G).
T13 sequence: T6 sequence with T52G, I54L

Test [20] concerns the target T14, SIX6 (Homo sapiens, UniProt O95475 114-200, T139Q).
T14 sequence: T6 sequence with T26Q, I54L

The target in test [21] is T15, SIX6 (Homo sapiens, UniProt O95475 114-200, T165A).
T15 sequence: T6 sequence with T52A, I54L

The target of test [22] is T16, SIX6 (Homo sapiens, UniProt O95475 114-200, L167V).
T16 sequence: T6 sequence with I54V

Test [23] addresses T17, SIX6 (Homo sapiens, UniProt O95475 114-200).
T17 sequence: T6 sequence with I54L

The target of test [24] is T18, SIX6 (Homo sapiens, UniProt O95475 114-200, T165I).
T18 sequence: T6 sequence with T52I, I54L

In test [25] the target is HOXC9 (Homo sapiens, UniProt P31274 178-260, K195R).
For test [26], the target named is HOXC9 (Homo sapiens, UniProt P31274 178-260).
The target in test [27] is ALX3 (Homo sapiens, UniProt O95076 139-225, N203Q).
Test [28] has as its target HOXC9 (Homo sapiens, UniProt P31274 178-260, R193K).
Test [29] has as its target ALX3 (Homo sapiens, UniProt O95076 139-225).
Test [30] concerns the target PROP1 (Homo sapiens, UniProt O75360 56-141).
The target in test [31] is PROP1 (Homo sapiens, UniProt O75360 56-141, R99H).
The target in test [32] is ALX3 (Homo sapiens, UniProt O95076 139-225, L168Q).
For test [33], the target named is HOXC9 (Homo sapiens, UniProt P31274 178-260, R222W).
The target in test [34] is ALX3 (Homo sapiens, UniProt O95076 139-225, L168V).
The target of test [35] is PROP1 (Homo sapiens, UniProt O75360 56-141, F88S).
Test [36] concerns the target ALX3 (Homo sapiens, UniProt O95076 139-225, N203S).
Test [37] concerns the target PRRX1 (Homo sapiens, UniProt P54821 80-166, F113S).
The target in test [38] is PRRX1 (Homo sapiens, UniProt P54821 80-166).
The target in test [39] is T19, PAX4 (Homo sapiens, UniProt O43316 9-242, R200K).
T19 sequence: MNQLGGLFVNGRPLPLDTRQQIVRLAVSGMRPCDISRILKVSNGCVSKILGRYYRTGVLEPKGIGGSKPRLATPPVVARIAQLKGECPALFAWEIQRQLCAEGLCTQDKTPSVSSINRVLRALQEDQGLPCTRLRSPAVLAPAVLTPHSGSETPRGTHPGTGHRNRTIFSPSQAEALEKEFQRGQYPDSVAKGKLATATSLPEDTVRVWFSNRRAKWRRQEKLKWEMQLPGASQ

The target of test [40] is T20, PAX4 (Homo sapiens, UniProt O43316 9-242).
T20 sequence: T19 sequence with K192R

The target in test [41] is T21, PAX4 (Homo sapiens, UniProt O43316 9-242, R200Q).
T21 sequence: T19 sequence with K192Q

Test [42] deals with T22, PAX4 (Homo sapiens, UniProt O43316 9-242, F177V).
T22 sequence: T19 sequence with F169V, K192R

Test [43] concerns the target T23, PAX4 (Homo sapiens, UniProt O43316 9-242, F177Y).
T23 sequence: T19 sequence with F169Y, K192R

Test [44] addresses T24, PAX4 (Homo sapiens, UniProt O43316 9-242, R227W).
T24 sequence: T19 sequence with K192R, R219W

Test [45] deals with HOXA7 (Homo sapiens, UniProt P31268 116-202).
The target in test [46] is HOXA7 (Homo sapiens, UniProt P31268 116-202, W177C).

Changes are numbered by the printed parent chain.

Chain of NKX2-5 (Homo sapiens, UniProt P52952 125-210) (P52952 125-210): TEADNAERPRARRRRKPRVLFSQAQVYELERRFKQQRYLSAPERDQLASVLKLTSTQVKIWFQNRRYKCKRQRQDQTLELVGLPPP
Chain of NKX2-5 (Homo sapiens, UniProt P52952 125-210, R139K) (P52952 125-210 R139K): as the sequence (P52952 125-210) above, with R15K counted along it
Chain of NKX3-2 (Homo sapiens, UniProt P78367 192-278, P234S) (P78367 192-278 P234S): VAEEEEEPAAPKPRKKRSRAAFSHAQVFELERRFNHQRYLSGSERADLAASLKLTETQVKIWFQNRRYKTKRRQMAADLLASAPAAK
Chain of NKX3-2 (Homo sapiens, UniProt P78367 192-278) (P78367 192-278): as the sequence (P78367 192-278 P234S) above, with S43P counted along it
Chain of PRRX1 (Homo sapiens, UniProt P54821 80-166, F113S) (P54821 80-166 F113S): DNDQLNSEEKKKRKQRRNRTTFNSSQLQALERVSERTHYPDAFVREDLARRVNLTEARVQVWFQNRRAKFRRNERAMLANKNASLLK
Chain of PRRX1 (Homo sapiens, UniProt P54821 80-166) (P54821 80-166): as the sequence (P54821 80-166 F113S) above, with S34F counted along it
Chain of HOXA7 (Homo sapiens, UniProt P31268 116-202) (P31268 116-202): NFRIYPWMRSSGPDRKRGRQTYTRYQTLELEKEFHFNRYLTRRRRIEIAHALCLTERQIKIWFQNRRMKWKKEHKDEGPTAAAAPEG
Chain of HOXC9 (Homo sapiens, UniProt P31274 178-260, R193K) (P31274 178-260 R193K): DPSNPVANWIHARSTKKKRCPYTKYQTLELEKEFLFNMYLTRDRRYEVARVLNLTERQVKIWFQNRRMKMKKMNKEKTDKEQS
Chain of ALX3 (Homo sapiens, UniProt O95076 139-225, N203S) (O95076 139-225 N203S): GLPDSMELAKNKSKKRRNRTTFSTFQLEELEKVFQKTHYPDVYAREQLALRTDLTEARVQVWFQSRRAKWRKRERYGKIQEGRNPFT
Chain of HOXA7 (Homo sapiens, UniProt P31268 116-202, W177C) (P31268 116-202 W177C): as the sequence (P31268 116-202) above, with W62C counted along it
Chain of ALX3 (Homo sapiens, UniProt O95076 139-225, L168V) (O95076 139-225 L168V): as the sequence (O95076 139-225 N203S) above, with L30V, S65N counted along it
Chain of HOXC9 (Homo sapiens, UniProt P31274 178-260, K195R) (P31274 178-260 K195R): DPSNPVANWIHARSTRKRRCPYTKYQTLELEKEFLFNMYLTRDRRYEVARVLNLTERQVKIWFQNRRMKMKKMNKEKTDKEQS
Chain of ALX3 (Homo sapiens, UniProt O95076 139-225, L168Q) (O95076 139-225 L168Q): as the sequence (O95076 139-225 N203S) above, with L30Q, S65N counted along it
Chain of PROP1 (Homo sapiens, UniProt O75360 56-141) (O75360 56-141): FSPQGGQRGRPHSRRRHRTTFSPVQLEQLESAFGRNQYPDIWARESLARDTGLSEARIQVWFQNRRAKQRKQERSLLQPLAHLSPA
Chain of PROP1 (Homo sapiens, UniProt O75360 56-141, R99H) (O75360 56-141 R99H): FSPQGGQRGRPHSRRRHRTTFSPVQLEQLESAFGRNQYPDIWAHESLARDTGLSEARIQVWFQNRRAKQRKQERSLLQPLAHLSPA
Chain of HOXC10 (Homo sapiens, UniProt Q9NYD6 254-340, K271E) (Q9NYD6 254-340 K271E): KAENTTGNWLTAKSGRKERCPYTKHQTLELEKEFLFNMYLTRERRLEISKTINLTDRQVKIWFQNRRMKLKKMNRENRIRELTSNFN
Chain of ALX3 (Homo sapiens, UniProt O95076 139-225, N203Q) (O95076 139-225 N203Q): as the sequence (O95076 139-225 N203S) above, with S65Q counted along it
Chain of ALX3 (Homo sapiens, UniProt O95076 139-225) (O95076 139-225): as the sequence (O95076 139-225 N203S) above, with S65N counted along it
Chain of HOXC10 (Homo sapiens, UniProt Q9NYD6 254-340) (Q9NYD6 254-340): as the sequence (Q9NYD6 254-340 K271E) above, with E18K counted along it
Chain of PROP1 (Homo sapiens, UniProt O75360 56-141, F88S) (O75360 56-141 F88S): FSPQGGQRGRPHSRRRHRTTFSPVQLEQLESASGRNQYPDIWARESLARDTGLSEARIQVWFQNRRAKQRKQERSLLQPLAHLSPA
Chain of HOXC9 (Homo sapiens, UniProt P31274 178-260, R222W) (P31274 178-260 R222W): as the sequence (P31274 178-260 R193K) above, with K16R, R45W counted along it
Chain of HOXC9 (Homo sapiens, UniProt P31274 178-260) (P31274 178-260): as the sequence (P31274 178-260 R193K) above, with K16R counted along it

GACACTTA: the binding signal in test [1] is 12.7 upbm affinity estimate (log intensity, higher = more binding, comparable within an allelic series); in test [2] it was 12.8 upbm affinity estimate (log intensity, higher = more binding, comparable within an allelic series); in [3] it was 11.8 upbm affinity estimate (log intensity, higher = more binding, comparable within an allelic series); in [4] it was 13.6 upbm affinity estimate (log intensity, higher = more binding, comparable within an allelic series); in [5], 12.9 upbm affinity estimate (log intensity, higher = more binding, comparable within an allelic series); in [6], 11.1 upbm affinity estimate (log intensity, higher = more binding, comparable within an allelic series). The binding signal in test [7] was 12.8 upbm affinity estimate (log intensity, higher = more binding, comparable within an allelic series); in test [8], 12.6 upbm affinity estimate (log intensity, higher = more binding, comparable within an allelic series); in test [9], 12.9 upbm affinity estimate (log intensity, higher = more binding, comparable within an allelic series).

Turning to ACACCGGG, the binding signal in test [1] was 8.93 upbm affinity estimate (log intensity, higher = more binding, comparable within an allelic series); in test [10] it was 10.2 upbm affinity estimate (log intensity, higher = more binding, comparable within an allelic series); in test [11] it was 10 upbm affinity estimate (log intensity, higher = more binding, comparable within an allelic series); in test [8], 8.94 upbm affinity estimate (log intensity, higher = more binding, comparable within an allelic series).

On to GCGGCCCA, for which the binding signal in test [1] is 8.95 upbm affinity estimate (log intensity, higher = more binding, comparable within an allelic series); in test [12] it was 8.92 upbm affinity estimate (log intensity, higher = more binding, comparable within an allelic series); in test [13], 8.97 upbm affinity estimate (log intensity, higher = more binding, comparable within an allelic series); in [14], 8.91 upbm affinity estimate (log intensity, higher = more binding, comparable within an allelic series); in test [15], 9.19 upbm affinity estimate (log intensity, higher = more binding, comparable within an allelic series); in [16] it was 8.93 upbm affinity estimate (log intensity, higher = more binding, comparable within an allelic series). In addition, the binding signal in test [17] was 8.95 upbm affinity estimate (log intensity, higher = more binding, comparable within an allelic series); in [18] it was 8.94 upbm affinity estimate (log intensity, higher = more binding, comparable within an allelic series); in [19] it was 8.87 upbm affinity estimate (log intensity, higher = more binding, comparable within an allelic series); in test [20] it was 8.74 upbm affinity estimate (log intensity, higher = more binding, comparable within an allelic series); in [21] it was 8.92 upbm affinity estimate (log intensity, higher = more binding, comparable within an allelic series); in test [22], 8.8 upbm affinity estimate (log intensity, higher = more binding, comparable within an allelic series). Besides, the binding signal in test [23] was 8.92 upbm affinity estimate (log intensity, higher = more binding, comparable within an allelic series); in test [24], 8.91 upbm affinity estimate (log intensity, higher = more binding, comparable within an allelic series); in test [8] it was 8.97 upbm affinity estimate (log intensity, higher = more binding, comparable within an allelic series).

Consider CACAAGTG, for which the binding signal in test [1] is 12.4 upbm affinity estimate (log intensity, higher = more binding, comparable within an allelic series); in test [3] it was 11.6 upbm affinity estimate (log intensity, higher = more binding, comparable within an allelic series).

For ACGGGGGC, the binding signal is 9.14 upbm affinity estimate (log intensity, higher = more binding, comparable within an allelic series) in test [1]; 9.65 upbm affinity estimate (log intensity, higher = more binding, comparable within an allelic series) in test [25]; 9.77 upbm affinity estimate (log intensity, higher = more binding, comparable within an allelic series) in test [26]; 7.66 upbm affinity estimate (log intensity, higher = more binding, comparable within an allelic series) in test [27]; 9.64 upbm affinity estimate (log intensity, higher = more binding, comparable within an allelic series) in test [28]; 7.79 upbm affinity estimate (log intensity, higher = more binding, comparable within an allelic series) in test [29]. The binding signal is 6.75 upbm affinity estimate (log intensity, higher = more binding, comparable within an allelic series) in test [30]; 6.67 upbm affinity estimate (log intensity, higher = more binding, comparable within an allelic series) in test [31]; 7.65 upbm affinity estimate (log intensity, higher = more binding, comparable within an allelic series) in [32]; 9.54 upbm affinity estimate (log intensity, higher = more binding, comparable within an allelic series) in test [33]; 7.65 upbm affinity estimate (log intensity, higher = more binding, comparable within an allelic series) in test [34]; 6.19 upbm affinity estimate (log intensity, higher = more binding, comparable within an allelic series) in test [35]. Besides, the binding signal in test [36] is 7.62 upbm affinity estimate (log intensity, higher = more binding, comparable within an allelic series); in test [8], 9.01 upbm affinity estimate (log intensity, higher = more binding, comparable within an allelic series).

Regarding CGCCTACC, the binding signal in [1] was 8.86 upbm affinity estimate (log intensity, higher = more binding, comparable within an allelic series); in test [37], 9.18 upbm affinity estimate (log intensity, higher = more binding, comparable within an allelic series); in test [38] it was 8.83 upbm affinity estimate (log intensity, higher = more binding, comparable within an allelic series); in [8], 8.84 upbm affinity estimate (log intensity, higher = more binding, comparable within an allelic series).

CACTTAGC: the binding signal in [1] is 12.6 upbm affinity estimate (log intensity, higher = more binding, comparable within an allelic series); in test [37] it was 9.83 upbm affinity estimate (log intensity, higher = more binding, comparable within an allelic series); in test [3], 11.7 upbm affinity estimate (log intensity, higher = more binding, comparable within an allelic series); in test [4], 13.5 upbm affinity estimate (log intensity, higher = more binding, comparable within an allelic series); in [6], 10.8 upbm affinity estimate (log intensity, higher = more binding, comparable within an allelic series); in test [7], 12.9 upbm affinity estimate (log intensity, higher = more binding, comparable within an allelic series). In addition, the binding signal in test [38] was 11.8 upbm affinity estimate (log intensity, higher = more binding, comparable within an allelic series); in test [8], 12.5 upbm affinity estimate (log intensity, higher = more binding, comparable within an allelic series); in test [9], 13 upbm affinity estimate (log intensity, higher = more binding, comparable within an allelic series).

For the sequence AGTCCCGG, the binding signal in test [1] was 8.88 upbm affinity estimate (log intensity, higher = more binding, comparable within an allelic series); in test [39] it was 9.42 upbm affinity estimate (log intensity, higher = more binding, comparable within an allelic series); in test [40] it was 9.48 upbm affinity estimate (log intensity, higher = more binding, comparable within an allelic series); in [4] it was 9.31 upbm affinity estimate (log intensity, higher = more binding, comparable within an allelic series); in [41], 9.44 upbm affinity estimate (log intensity, higher = more binding, comparable within an allelic series); in test [42], 9.3 upbm affinity estimate (log intensity, higher = more binding, comparable within an allelic series). For the same sequence, the binding signal was 9.36 upbm affinity estimate (log intensity, higher = more binding, comparable within an allelic series) in test [43]; 9.26 upbm affinity estimate (log intensity, higher = more binding, comparable within an allelic series) in test [6]; 9.43 upbm affinity estimate (log intensity, higher = more binding, comparable within an allelic series) in test [44]; 8.88 upbm affinity estimate (log intensity, higher = more binding, comparable within an allelic series) in test [8].

Consider ACCGGTCC, for which the binding signal is 8.75 upbm affinity estimate (log intensity, higher = more binding, comparable within an allelic series) in test [1]; 8.49 upbm affinity estimate (log intensity, higher = more binding, comparable within an allelic series) in [45]; 8.3 upbm affinity estimate (log intensity, higher = more binding, comparable within an allelic series) in test [46]; 8.88 upbm affinity estimate (log intensity, higher = more binding, comparable within an allelic series) in test [8].
